# Assay results taken from the supplement of paper PMC10849652.
# Targets with a hit are over-represented here; the source holds about 8,800 in all. About 0.5% of all pairs of compound and target were hits. A number with no mark means an inactive call.
# What was measured:
# Assay in all cases: log2 fold change, soluble protein after heating vs DMSO (PISA); higher = thermal stabilisation; K562 lysate, 10 uM; active = over 0.2 and 3.5 SD of the protein, either way, in both replicates (recomputed)
# erlotinib = compound: C#Cc1cccc(Nc2ncnc3cc(OCCOC)c(OCCOC)cc23)c1 [erlotinib]
# Summary of the method: (§1)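 A 30 min treatment with 10 μM compound was applied to crude K562 extract at 1 mg/mL protein in PBS pH 7.4 with 1 mM MgCl2. Heating for 3 min spanned 48°C-58°C, after which aliquots were pooled, adjusted to 0.5% NP-40 at 4°C and spun at 21,000xg for 90 min. TMTpro 16plex LC-MS/MS of the supernatant, with channel sums equalised, gave values recorded as log-two fold change in thermal stability against solvent controls, from duplicates.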
# [1] = compound: C/C(=N\NC(=O)C1=CC(=CC=C1)S(=O)(=O)N2CCOCC2)/C3=C(C=CC(=C3)Cl)O
# Summary of the method: as §1
# [2] = compound: C1=CC(=CC=C1C2=NC3=C(N2)C=C(C=C3)C(=O)N)OC4=CC=C(C=C4)Cl
# Summary of the method: as §1
# [3] = compound: C1=CC2=C(C=CC(=C2)/C=C\3/C(=O)NC(=NCC4=CC=CS4)S3)N=C1
# Summary of the method: as §1
# [4] = compound: C1=CC2=NC=CN=C2C=C1/C=C/3\C(=O)NC(=O)S3
# Summary of the method: as §1
# [5] = compound: C1=CC=C(C=C1)C2=NC(=C(N2)C3=CC=NC=C3)C4=CC(=C(C=C4)Cl)O
# Summary of the method: as §1
# [6] = compound: C1=CC=C2C(=C1)C3=NNC4=CC=CC(=C43)C2=O
# Summary of the method: as §1
# [7] = compound: C1CCN(C1)C(=O)NC2=CC=CC(=C2)NC3=NC=C(C(=N3)NCCC4=CN=CN4)Br
# Summary of the method: as §1
# [8] = compound: C1CN(CCC1(CC2=CC=C(C=C2)Cl)N)C3=NC=NC4=C3C=CN4
# Summary of the method: as §1
# IRAK-1-4 Inhibitor I = compound: C1COCCN1CCN2C3=CC=CC=C3N=C2NC(=O)C4=CC(=CC=C4)[N+](=O)[O-] [IRAK-1-4 Inhibitor I]
# Summary of the method: as §1
# Sequence of UniProt O00471 (O00471 whole entry, looked up): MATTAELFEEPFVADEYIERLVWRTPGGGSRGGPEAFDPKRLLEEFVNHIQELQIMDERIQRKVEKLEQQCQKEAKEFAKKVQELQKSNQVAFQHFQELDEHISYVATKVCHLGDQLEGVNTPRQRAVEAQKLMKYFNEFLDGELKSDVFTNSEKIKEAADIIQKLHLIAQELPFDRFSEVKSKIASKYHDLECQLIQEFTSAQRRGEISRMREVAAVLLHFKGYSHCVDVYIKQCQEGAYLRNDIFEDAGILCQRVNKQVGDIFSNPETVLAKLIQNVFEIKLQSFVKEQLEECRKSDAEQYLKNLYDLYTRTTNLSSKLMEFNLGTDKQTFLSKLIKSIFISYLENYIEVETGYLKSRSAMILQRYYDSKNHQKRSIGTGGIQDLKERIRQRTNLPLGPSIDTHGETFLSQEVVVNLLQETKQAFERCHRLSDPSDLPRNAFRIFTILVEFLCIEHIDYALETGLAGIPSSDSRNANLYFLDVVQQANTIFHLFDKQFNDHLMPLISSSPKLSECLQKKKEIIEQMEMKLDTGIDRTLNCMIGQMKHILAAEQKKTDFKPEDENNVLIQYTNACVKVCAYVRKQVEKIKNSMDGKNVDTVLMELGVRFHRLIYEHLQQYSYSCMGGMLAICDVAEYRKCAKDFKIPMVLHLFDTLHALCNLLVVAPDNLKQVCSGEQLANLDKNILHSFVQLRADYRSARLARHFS
# Sequence of UniProt Q6IPR1 (Q6IPR1 whole entry, looked up): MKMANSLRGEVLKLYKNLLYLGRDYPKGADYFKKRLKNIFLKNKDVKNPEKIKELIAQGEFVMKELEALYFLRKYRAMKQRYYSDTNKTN
# Sequence of UniProt O14526 (O14526 whole entry, looked up): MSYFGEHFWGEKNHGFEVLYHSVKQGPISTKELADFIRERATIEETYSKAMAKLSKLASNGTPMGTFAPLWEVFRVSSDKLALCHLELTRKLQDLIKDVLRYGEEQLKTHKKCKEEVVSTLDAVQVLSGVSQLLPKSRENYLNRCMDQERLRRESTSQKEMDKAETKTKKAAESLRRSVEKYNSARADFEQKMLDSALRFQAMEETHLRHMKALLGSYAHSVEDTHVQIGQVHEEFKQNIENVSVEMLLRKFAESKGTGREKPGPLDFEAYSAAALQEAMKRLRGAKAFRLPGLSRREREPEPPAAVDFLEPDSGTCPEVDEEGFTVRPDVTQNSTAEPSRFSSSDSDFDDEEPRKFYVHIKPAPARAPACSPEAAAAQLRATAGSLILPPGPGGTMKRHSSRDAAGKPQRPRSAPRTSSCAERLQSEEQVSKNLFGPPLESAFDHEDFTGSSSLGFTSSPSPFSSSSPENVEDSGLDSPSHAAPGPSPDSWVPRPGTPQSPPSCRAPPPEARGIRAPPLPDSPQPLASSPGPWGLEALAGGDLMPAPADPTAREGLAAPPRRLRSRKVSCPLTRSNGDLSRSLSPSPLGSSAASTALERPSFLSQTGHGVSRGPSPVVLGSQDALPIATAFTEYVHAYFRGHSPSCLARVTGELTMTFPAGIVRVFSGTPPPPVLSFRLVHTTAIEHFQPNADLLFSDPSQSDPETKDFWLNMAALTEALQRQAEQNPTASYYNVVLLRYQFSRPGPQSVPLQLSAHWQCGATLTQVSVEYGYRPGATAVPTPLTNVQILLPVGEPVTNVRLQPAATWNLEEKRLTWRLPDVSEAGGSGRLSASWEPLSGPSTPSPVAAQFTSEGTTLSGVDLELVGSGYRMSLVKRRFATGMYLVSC
# Sequence of UniProt Q9BQS8 (Q9BQS8 whole entry, looked up): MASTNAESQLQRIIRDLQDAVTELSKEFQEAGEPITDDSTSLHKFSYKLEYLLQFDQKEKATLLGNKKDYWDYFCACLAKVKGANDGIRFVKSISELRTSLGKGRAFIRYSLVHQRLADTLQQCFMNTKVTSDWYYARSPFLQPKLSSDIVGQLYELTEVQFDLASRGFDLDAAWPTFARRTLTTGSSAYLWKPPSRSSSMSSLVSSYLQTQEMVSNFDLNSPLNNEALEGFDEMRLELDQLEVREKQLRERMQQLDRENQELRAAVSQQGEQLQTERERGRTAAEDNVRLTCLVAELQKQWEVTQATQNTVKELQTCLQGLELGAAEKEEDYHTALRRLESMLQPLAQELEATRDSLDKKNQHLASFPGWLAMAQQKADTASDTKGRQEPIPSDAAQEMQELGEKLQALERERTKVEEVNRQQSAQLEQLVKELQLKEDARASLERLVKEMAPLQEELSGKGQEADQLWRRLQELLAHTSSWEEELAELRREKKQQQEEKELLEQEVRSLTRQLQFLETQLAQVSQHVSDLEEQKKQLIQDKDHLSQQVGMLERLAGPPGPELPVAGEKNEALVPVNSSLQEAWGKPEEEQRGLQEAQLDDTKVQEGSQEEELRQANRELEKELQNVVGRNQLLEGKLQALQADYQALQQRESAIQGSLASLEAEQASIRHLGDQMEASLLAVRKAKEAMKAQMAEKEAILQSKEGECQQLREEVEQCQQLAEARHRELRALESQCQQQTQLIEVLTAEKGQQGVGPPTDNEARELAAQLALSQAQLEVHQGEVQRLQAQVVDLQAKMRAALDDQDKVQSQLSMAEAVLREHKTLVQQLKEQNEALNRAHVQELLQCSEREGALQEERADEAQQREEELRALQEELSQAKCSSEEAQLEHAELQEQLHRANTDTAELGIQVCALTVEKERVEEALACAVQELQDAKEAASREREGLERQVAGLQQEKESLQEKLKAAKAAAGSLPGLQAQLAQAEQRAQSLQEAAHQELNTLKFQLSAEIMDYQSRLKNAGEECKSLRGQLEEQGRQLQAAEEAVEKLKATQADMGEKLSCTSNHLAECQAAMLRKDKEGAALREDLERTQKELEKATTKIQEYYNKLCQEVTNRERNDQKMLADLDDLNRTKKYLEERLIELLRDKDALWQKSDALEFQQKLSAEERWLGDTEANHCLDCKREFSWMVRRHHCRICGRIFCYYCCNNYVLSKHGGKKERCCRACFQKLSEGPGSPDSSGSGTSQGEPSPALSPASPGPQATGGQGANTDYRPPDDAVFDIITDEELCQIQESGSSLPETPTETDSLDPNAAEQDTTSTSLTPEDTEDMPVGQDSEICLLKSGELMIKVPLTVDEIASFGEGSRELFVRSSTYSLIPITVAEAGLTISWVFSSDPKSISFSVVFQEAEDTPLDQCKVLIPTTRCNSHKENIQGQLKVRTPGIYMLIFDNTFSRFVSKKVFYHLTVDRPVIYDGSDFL
# Sequence of UniProt Q9H8W3 (Q9H8W3 whole entry, looked up): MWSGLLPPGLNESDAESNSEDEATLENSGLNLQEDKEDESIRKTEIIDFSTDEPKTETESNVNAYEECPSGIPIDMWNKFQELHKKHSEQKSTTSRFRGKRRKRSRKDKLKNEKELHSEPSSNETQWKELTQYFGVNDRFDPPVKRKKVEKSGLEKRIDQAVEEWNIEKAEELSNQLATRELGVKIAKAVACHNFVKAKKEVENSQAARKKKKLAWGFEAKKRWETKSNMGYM
# Sequence of UniProt Q9NX74 (Q9NX74 whole entry, looked up): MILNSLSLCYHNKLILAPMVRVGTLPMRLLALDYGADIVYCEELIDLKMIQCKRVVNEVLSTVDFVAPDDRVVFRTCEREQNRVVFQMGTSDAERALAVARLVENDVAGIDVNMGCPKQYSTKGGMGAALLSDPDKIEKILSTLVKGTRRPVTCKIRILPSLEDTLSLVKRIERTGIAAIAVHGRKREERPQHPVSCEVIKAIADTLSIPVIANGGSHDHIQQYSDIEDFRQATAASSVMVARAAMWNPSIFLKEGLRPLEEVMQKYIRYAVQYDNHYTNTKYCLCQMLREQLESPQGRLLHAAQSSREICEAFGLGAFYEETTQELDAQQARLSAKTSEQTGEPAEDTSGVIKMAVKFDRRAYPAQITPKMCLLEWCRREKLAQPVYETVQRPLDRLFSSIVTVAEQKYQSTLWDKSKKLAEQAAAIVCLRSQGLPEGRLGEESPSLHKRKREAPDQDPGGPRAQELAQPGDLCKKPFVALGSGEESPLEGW
# Sequence of UniProt Q9Y613 (Q9Y613 whole entry, looked up): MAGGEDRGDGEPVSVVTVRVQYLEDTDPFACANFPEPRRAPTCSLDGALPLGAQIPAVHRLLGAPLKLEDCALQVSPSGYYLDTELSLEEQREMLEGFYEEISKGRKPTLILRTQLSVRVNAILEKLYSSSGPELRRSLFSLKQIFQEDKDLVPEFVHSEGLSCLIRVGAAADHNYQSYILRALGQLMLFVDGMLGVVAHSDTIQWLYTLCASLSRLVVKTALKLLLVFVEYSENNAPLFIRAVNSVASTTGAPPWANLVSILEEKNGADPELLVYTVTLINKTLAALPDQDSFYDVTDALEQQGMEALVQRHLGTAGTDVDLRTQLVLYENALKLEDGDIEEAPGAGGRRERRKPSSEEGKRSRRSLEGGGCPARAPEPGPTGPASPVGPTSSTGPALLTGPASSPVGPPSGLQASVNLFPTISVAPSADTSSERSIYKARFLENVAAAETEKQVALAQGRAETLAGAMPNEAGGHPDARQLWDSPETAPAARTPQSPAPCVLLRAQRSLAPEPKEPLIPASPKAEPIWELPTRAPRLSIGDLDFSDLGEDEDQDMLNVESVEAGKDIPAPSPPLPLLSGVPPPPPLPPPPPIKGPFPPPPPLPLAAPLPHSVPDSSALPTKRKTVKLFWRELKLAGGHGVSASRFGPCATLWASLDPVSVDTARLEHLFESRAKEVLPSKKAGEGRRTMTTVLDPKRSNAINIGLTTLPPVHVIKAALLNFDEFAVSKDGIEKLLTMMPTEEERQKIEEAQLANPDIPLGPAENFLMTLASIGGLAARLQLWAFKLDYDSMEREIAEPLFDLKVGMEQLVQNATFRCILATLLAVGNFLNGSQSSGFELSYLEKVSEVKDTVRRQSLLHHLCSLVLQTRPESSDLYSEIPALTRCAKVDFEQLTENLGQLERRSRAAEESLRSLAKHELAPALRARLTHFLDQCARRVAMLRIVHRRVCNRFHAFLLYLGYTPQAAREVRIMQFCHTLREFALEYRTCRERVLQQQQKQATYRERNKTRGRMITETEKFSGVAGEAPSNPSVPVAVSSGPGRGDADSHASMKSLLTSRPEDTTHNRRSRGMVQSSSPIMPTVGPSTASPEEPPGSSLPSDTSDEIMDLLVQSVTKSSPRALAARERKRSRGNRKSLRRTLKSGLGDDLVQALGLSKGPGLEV
Target,log2 fold change (erlotinib),log2 fold change [1],log2 fold change [2],log2 fold change [3],log2 fold change [4],log2 fold change [5],log2 fold change [6],log2 fold change [7],log2 fold change [8],log2 fold change (IRAK-1-4 Inhibitor I)
EPB41 (UniProt P11171),-0.024,-0.021,-0.068,0.006,-0.005,0,0.014,0.004,0.008,-0.028
FOXK1 (UniProt P85037),0.014,-0.029,0.038,0.013,-0.057,-0.011,0.007,-0.036,0.013,-0.014
FYCO1 isoform 4 (UniProt Q9BQS8),0.029,0.026,0.014,-0.01,-0.019,-0.006,-0.016,-0.013,0.009,0
ESPL1 (UniProt Q14674),0.147,0.019,0.074,-0.086,0.009,-0.011,0.054,-0.025,0.006,-0.028
FBXO45 (UniProt P0C2W1),0.077,0.016,-0.033,0.092,-0.099,-0.126,-0.069,0.018,0.01,-0.043
ERAL1 (UniProt O75616),-0.016,-0.003,0.05,-0.014,0.03,0.015,-0.027,-0.041,-0.047,-0.042
DUS2 (UniProt Q9NX74),0.006,0.007,0.017,0.057,0.027,0.021,0.033,-0.016,0.05,-0.004
GAA (UniProt P10253),0.077,0.046,0.054,-0.041,-0.005,0.006,-0.208,0.007,0.092,0.025
FAT2 (UniProt Q9NYQ8),0.215,-0.092,-0.311,0.038,-0.076,-0.135,-0.147,-0.007,0.01,-0.016
FCHO1 (UniProt O14526),0.062,0.034,0.045,-0.055,0.024,0.065,-0.064,-0.044,-0.022,-0.021
DTYMK (UniProt P23919),-0.013,0.025,0.01,-0.017,0.024,-0.016,0.004,0.01,-0.027,-0.028
FAU (UniProt E9PR30),-0.026,-1.8,-0.059,-0.048,0.016,-0.016,0,0.011,-0.021,0.053
"EEF1A1, A0A087WVQ9",0.029,-0.049,0.054,-0.069,-0.016,-0.035,-0.072,-0.019,-0.001,0.03
"FBRSL1, A0A3B3IRR3",-0.014,-0.021,0.042,-0.03,0,-0.028,-0.199,0.043,-0.015,-0.024
FANCI (UniProt Q9NVI1),0.012,-0.031,-0.056,0.013,0.021,-0.001,-0.051,-0.008,-0.009,0.013
FADS3 (UniProt Q9Y5Q0),0.075,-0.355,-0.052,0.118,0.016,-0.072,-0.124,0.109,-0.291,-0.097
EWSR1 isoform 5 (UniProt Q01844),-0.135,-0.037,-0.1,0.012,0.015,0.037,0.015,-0.009,-0.028,0.018
FMNL1 isoform 3 (UniProt O95466),-0.045,0.045,-0.006,-0.102,-0.062,-0.004,0.018,-0.006,0.019,-0.009
EXOC5 (UniProt O00471),0.022,-0.021,-0.041,0.033,-0.006,-0.013,-0.016,0.005,0.006,-0.011
FHOD1 (UniProt Q9Y613),0.005,0.021,0,0.048,-0.02,-0.011,-0.016,-0.011,-0.009,-0.008

Target,log2 fold change (erlotinib),log2 fold change [1],log2 fold change [2],log2 fold change [3],log2 fold change [4],log2 fold change [5],log2 fold change [6],log2 fold change [7],log2 fold change [8],log2 fold change (IRAK-1-4 Inhibitor I)
"FADS1, A0A0A0MR51",-0.006,-0.033,-0.008,0.085,-0.026,-0.012,0.05,-0.002,-0.064,-0.026
GATAD2A isoform 3 (UniProt Q86YP4),0.012,-0.124,-0.003,-0.034,0.003,-0.002,-0.035,-0.037,0.034,-0.016
GGT7 (UniProt Q9UJ14),-0.04,0.07,0.021,-0.116,0.094,-0.059,0.018,0.026,-0.023,0.027
EMC7 (UniProt Q9NPA0),0.023,-0.011,-0.009,-0.02,-0.044,-0.011,-0.052,-0.002,0.011,0.02
EPB41 isoform 4 (UniProt P11171),-0.128,,-0.054,,,-0.012,,,,0.002
FAM111A (UniProt Q96PZ2),-0.025,-0.04,-0.01,0.002,,-0.088,-0.088,0.046,0.022,-0.088
EPN2 (UniProt O95208),0.054,-0.08,-0.001,-0.011,-0.059,-0.039,0.003,-0.003,0.007,-0.005
GDE1 (UniProt Q9NZC3),0.042,,0.02,,-0.032,0.097,,0.05,0.027,-0.01
EXO5 (UniProt Q9H790),0.279,,0.012,,-0.226,0.085,,,,-0.028
FTSJ1 isoform 2 (UniProt Q9UET6),,-0.149,,0.055,,,-0.039,0.051,0.059,
GART (UniProt C9JZG2),,,,,0.092,0.007,,-0.025,-0.011,0.078
GCA (UniProt P28676),-0.115,,-0.037,,,,,,,
ELAVL4 (UniProt P26378),0.073,0.047,-0.063,-0.047,,0.015,0.002,0.029,0.036,-0.012
EIF2AK3 (UniProt Q9NZJ5),-0.014,,0.015,,,-0.049,,,,-0.044
FMNL2 isoform 3 (UniProt Q96PY5),-0.02,,-0.064,,,0.083,,,,-0.092
FAM204A (UniProt Q9H8W3),-0.021,-0.018,-0.014,0.11,,0.018,-0.008,,,0.01
ERG28 (UniProt Q9UKR5),,,,,-0.015,,,0.072,-0.066,
GAPVD1 (UniProt Q14C86),,,,,-0.016,,,,,
ETFRF1 (UniProt Q6IPR1),-0.032,-0.008,-0.048,0.083,-0.064,-0.038,-0.063,,,-0.002
"EPB41, A0A2R8Y783",,-0.136,,0.09,-0.058,,0.017,-0.001,0.346,

Target,log2 fold change (erlotinib),log2 fold change [1],log2 fold change [2],log2 fold change [3],log2 fold change [4],log2 fold change [5],log2 fold change [6],log2 fold change [7],log2 fold change [8],log2 fold change (IRAK-1-4 Inhibitor I)
EPS8L2 (UniProt Q9H6S3),0.082,,0.009,,0.037,0.133,,-0.108,0.055,-0.086
ESRRB isoform 1 (UniProt O95718),0.1,,-0.783 (active),,-0.021,0.016,,,,0.236
DTL (UniProt Q9NZJ0),0.106,-0.053,0.012,0.067,-0.029,-0.002,-0.072,,,0.006
EWSR1 (UniProt H7BY36),,-0.711,,-0.346,0.111,-0.208,-0.428,-0.011,-0.035,-0.074
GBA2 (UniProt Q9HCG7),-0.088,,0.063,,0.035,-0.055,,0.007,0.041,0.01
DYRK1A isoform 2 (UniProt Q13627),-0.064,,-0.476,,0.247,0.069,,,,-0.595
FNDC3A (UniProt Q9Y2H6),0.198,,0.024,,,-0.112,,,,0.04
GCN1 (UniProt Q92616),0.048,0.066,-0.086,0.022,0.054,0.026,-0.016,-0.008,0.003,0.008
FOXL2 (UniProt P58012),0.274,,-0.129,,-0.006,-0.085,,-0.024,0.187,0.026
EHHADH (UniProt Q08426),-0.05,,0.08,,-0.029,0.007,,0.045,-0.106,-0.09
DUSP22 isoform 2 (UniProt Q9NRW4),-0.016,0.157,0.007,0.075,0.051,0.035,0.143,,,-0.028
GC isoform 3 (UniProt P02774),,0.039,,-0.019,,-0.199,0.012,0.051,0.055,0.15
FAM76B (UniProt Q5HYJ3),-0.027,-0.35,-0.016,-0.137,,-0.053,0.046,-0.019,0.061,-0.008
EID1 (UniProt Q9Y6B2),0.089,,-0.172,,,0.096,,0.064,0.091,0.044
DST isoform 3 (UniProt Q03001),0.005,,0.181,,-0.085,,,-0.034,-0.043,
EP300 (UniProt Q09472),0.017,0.011,-0.024,-0.017,0.078,-0.015,-0.019,-0.033,0,-0.006
FOXJ2 (UniProt Q9P0K8),0.102,,0.056,,0.139,0.026,,0.138,-0.036,-0.03
GIPC3 (UniProt Q8TF64),-0.049,,0.091,,-0.025,0.063,,0.008,0.139,0.101
EPN2 (UniProt I3L356),,,,,-0.143,,,,,
FAT1 (UniProt Q14517),-0.004,,0.006,,,0.126,,-0.119,0.128,-0.053
